Assay outcomes from PubChem BioAssay.
Shiga toxin inh: A qHTS for Small Molecule Inhibitors of Shiga Toxin | 290,000 tested, 9.2% active | Vero cells, Shiga toxin protein synthesis inhibition reporter | inhibition, % at 38.7 µM; in the data active means inhibition mostly above about 28%, no sharp cut-off; inactive means mostly below about 43%; further: 0% is about no effect
AmpC inh detg: qHTS Inhibitors of AmpC Beta-Lactamase (assay with detergent); Potency, µM (top dose mostly 114 µM), inactives show at the top dose activity change, negative = inhibition, most hits filed as inhibitors; 370,000 tested, 0.041% active; P00811; AmpC hydrolysis of nitrocefin, absorbance 480 nm, 0.01% Triton;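 further: potency means the concentration at half of the fitted maximal effect; 0% = no-compound wells and -100% = no-enzyme wells; nearly all actives have a fitted effect of over 25% in size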
Target sequence (P00811 whole entry, looked up): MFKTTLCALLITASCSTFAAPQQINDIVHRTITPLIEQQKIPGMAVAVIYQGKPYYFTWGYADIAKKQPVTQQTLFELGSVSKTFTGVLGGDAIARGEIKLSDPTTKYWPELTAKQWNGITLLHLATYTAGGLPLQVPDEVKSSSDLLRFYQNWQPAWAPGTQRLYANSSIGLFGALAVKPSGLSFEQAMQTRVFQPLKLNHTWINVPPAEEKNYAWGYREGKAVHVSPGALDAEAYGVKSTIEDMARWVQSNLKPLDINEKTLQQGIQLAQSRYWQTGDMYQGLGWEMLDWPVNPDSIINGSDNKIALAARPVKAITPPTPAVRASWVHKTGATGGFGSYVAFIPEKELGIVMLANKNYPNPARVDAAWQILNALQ
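20 mM phosphate pH 7.0 + 0.01% (detergent screen) or 0.0001% Triton X-100; 5.3 nM AmpC reagent; cpd preinc 15 min RT; nitrocefin (800 uM stock) to start; A480 q20 s × 4 min; Activity was normalised to no-enzyme and no-compound control wells.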
NS1 inh: qHTS Assay for Inhibitors of Influenza NS1 Protein Function | Potency, µM (top dose mostly 46.1 µM), without a hit: at the top dose activity, positive = more growth | 270,000 tested, 0.4% active; calls by dose curve; further: potency means the concentration at half of the fitted maximal effect; actives are rising curves; nearly all actives have a fitted effect of over 50% in size
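OD600 was taken as the measure of yeast growth restored by compound in an NS1-expressing S. cerevisiae strain. Cells had been washed out of glucose medium and diluted 1:100 into galactose -URA medium, pH 6.0.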
AmpC inh no detg: qHTS Inhibitors of AmpC Beta-Lactamase (assay without detergent). P00811. AmpC nitrocefin hydrolysis, absorbance 480 nm, 0.0001% Triton. Potency, µM (top dose mostly 57.1 µM), without a hit: top-dose activity change, negative = inhibition, hits mostly inhibitors. 330,000 tested, 0.52% active. AID 485341, 2010;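 further: potency means the concentration at half of the fitted maximal effect; plate controls were no compound for no effect and no enzyme for full effect; nearly all actives have a fitted effect of over 20% in size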
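20 mM phosphate pH 7.0 + 0.01% (detergent screen) or 0.0001% Triton X-100; 5.3 nM AmpC reagent; cpd preinc 15 min RT; nitrocefin (800 uM stock) to start; A480 q20 s × 4 min; Activity was normalised to no-enzyme and no-compound control wells.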
Cycloheximide cs: Cycloheximide Counterscreen for Small Molecule Inhibitors of Shiga Toxin. AID 2314, 2010. 300,000 tested, 12% active. max response, %. cell reporter, cycloheximide protein synthesis inhibition counterscreen; in the data active means max response mostly above about 13%, no sharp cut-off; inactive means mostly below about 14%; further: read at 38.3 µM for the half of the compounds with a filed dose; 0% is about no effect
Numbers without * were called inactive; u = inconclusive; x = no result given; + = active, no number. The entries come from a sample that favours hits as a whole. Unless noted, the call rests on the fitted dose curve; in most records, active means well fitted curve in the direction sought with a large enough effect; inconclusive means small, poorly fitted or top-dose-only effect, or another doubt; inactive means no such curve, though single readings can be large; an effect the other way counts as inactive or inconclusive.

SMILES	Shiga toxin inh	AmpC inh detg	NS1 inh	AmpC inh no detg	Cycloheximide cs
O=C(NCCSc1ccccc1)c1ccccc1	114*	u	-50%	-9%	31*
O=c1oc2ccccc2cc1-c1nc(-c2cccs2)cs1	37	u	-1%	-43%	14*
O=C(COc1ccc(C(=O)c2ccccc2)cc1)Nc1cccnc1	-6	-2%	-34%	94%	11
CCNCc1ccc(OCc2ccccc2F)c(OC)c1	31	4%	0%	-3%	3
Cc1ccccc1C(=O)Nc1ccc(C(=O)N/N=C/c2ccccn2)cc1	-8	-12%	-6%	-28%	-1
CC(C)CC(C(=O)NCC1CCN(Cc2ccc(F)cc2)CC1)N1Cc2ccccc2C1=O (stereo not drawn)	x	0%	x	x	x
c1ccc(-c2csc(Nc3ncccn3)n2)cc1	54*	-3%	14%	-4%	42
Oc1ccc(-c2csc(Nc3ncccn3)n2)cc1	122*	1%	14%	67%	39*
C[C@H](NC(=O)[C@@H]1Cc2ccccc2CN1)C(=O)NC1CCCC1	-3	0%	4%	-13%	-1
O=C(Nc1ccc2c(c1)OCCO2)c1ccc(Br)s1	40*	-20%	-18%	-31%	55*
COc1ccc(-c2c3c(=O)n(C)c(=O)n(C)c3c3c(-c4ccc(C)cc4)nc4ccccc4n23)cc1	x	21%	x	x	x
CC1C/C(=N/NC(=O)c2cccc(F)c2)c2ccc(O)cc2C1 (stereo not drawn)	+	-1%	7%	-21%	42*
COc1cc(/C=C2\SC(=S)N(CCC(=O)Nc3cccc(O)c3)C2=O)cc(OC)c1OC	x	-21%	5%	-13%	8
COc1ccc(-c2csc(Nc3cccc(C)n3)n2)cc1	71*	-8%	2%	-25%	38*
COc1ccccc1N1C(=O)c2ccc(C(=O)Nc3nccs3)cc2C1=O	29	3%	x	-23%	20
CCN1C(=O)/C(=C\N(C(C)=O)c2ccccc2)OC1=S	31*	7%	-16%	-3%	32*
COc1ccccc1CC(=O)Nc1ccc2nc(C)sc2c1	80*	-4%	-5%	-14%	25*
CSc1ccc(/C=C/C(=O)OCC(=O)N2CCN(S(=O)(=O)c3ccc(C)cc3C)CC2)cc1	x	0%	x	-31%	x
CCc1ccc2oc(-c3ccc(C)c(NC(=O)Cc4ccccc4)c3)nc2c1	x	8%	x	x	x
CCc1cc2c(=O)n(C(C)C(=O)OC3CCCCC3)cnc2s1 (stereo not drawn)	37*	2%	-9%	-2%	41*
O=C(/C=C/c1c[nH]c2ccccc12)c1c(O)n(CCc2ccccc2)c(=O)[nH]c1=O	29	9%	-1%	-41%	21*
O=C(O)CN1C(=O)O[C@@H](c2ccccc2)C1=O	x	x	1%	x	x
Cc1nc(-c2ccc(C(=O)N3CCOCC3)cc2)cs1	48	u	1%	-1%	32*
COc1ccccc1OCC#CCN1CCCC1	-11	0%	0%	-12%	-2
Cc1ccc(C(=O)c2c(C)oc3c2C(=O)C(=O)c2ccccc2-3)cc1	4	2%	-97%	-21%	18
SMILES	Shiga toxin inh	AmpC inh detg	NS1 inh	AmpC inh no detg	Cycloheximide cs
Cc1nnc(SCC(=O)Nc2cc(-c3cc(C)c(C)cc3C)nn2-c2ccccc2)s1	10	-4%	-6%	47%	-2
CCOC(=O)Cc1cc(-c2ccc(O)cc2)nc2ccc3ccccc3c12	83*	-13%	-9%	-34%	22
CCCCCOC(=O)Nc1nnc(CCC)s1	41	-1%	-2%	-5%	28*
COCc1cc(=O)[nH]c(Nc2nc3ccccc3o2)n1	65*	-5%	-36%	-28%	61*
O=C(NC1CCCCC1)N(Cc1nc2ccccc2c(=O)[nH]1)C1CCCC1	-23	-16%	2%	-13%	-3
Cc1ccccc1CC1(CO)CCCN(C(=O)CCN2CCCO2)C1 (stereo not drawn)	36*	-12%	8%	41%	17*
Cc1cc(N/N=C/c2cccc(F)c2)nc(NCc2ccccc2)n1	65*	7%	-54%	u	20*
COc1ccc(-c2nc3c(n2O)CCC/C3=N\O)cc1	77	u	7%	-24%	27*
S=c1[nH]c2ccccc2n1CCOc1ccccc1	x	-15%	-9%	-44%	21*
Clc1ccccc1/C=C/c1nc(-c2cccnc2)no1	98*	2%	-4%	-1%	41*
COc1ccc2oc(C(=O)OCC(=O)Nc3ccc(N4CCOCC4)cc3)c(C)c2c1	x	u	x	-13%	x
CCC(=O)N(C)CCc1cc2c(c(OC)c1/C=N/NC(=O)c1ccccc1O)OCO2	35	-13%	19%	-15%	-2
N#CCC(=O)c1ccccc1Oc1ccc(Cl)cc1	-8	u	x	4µM*	-2
Cc1cccc(NC(=O)c2ccc(S(=O)(=O)N3CCCCC3)cc2)c1	1	-7%	-23%	-46%	1
O=C(O)c1nnsc1-c1ccc(-c2snnc2C(=O)O)cc1	x	x	-16%	x	x
Cc1nc(-c2ccc(Cl)cc2)sc1C1(C)CC(c2cccc(Cl)c2)=NO1 (stereo not drawn)	32*	3%	15%	-12%	17*
Cc1ccc(OCC(=O)NN=C2c3ccccc3-c3ccccc32)cc1	-12	u	2%	-11%	-3
N/C(=N\OC(=O)c1ccc(Cl)cc1Cl)c1ccc(Cl)cc1	114*	-6%	-193%	-26%	50*
CCOC(=O)c1sc(NC(=O)c2cccc(S(=O)(=O)N(CC)CC)c2)cc1C	-8	u	1%	-12%	0
C(=N/Nc1nc(-c2ccccc2)cc(-c2ccccc2)n1)/c1cccnc1	69*	u	u	64%	61*
COc1ccc(-c2cc(-c3ccccc3)nc3ncnn23)cc1	19	1%	-3%	3%	-5
Cc1ccccc1-n1ncc(C(C)NS(=O)(=O)c2ccccc2Cl)c1C (stereo not drawn)	-4	-1%	15%	-6%	-4
COc1ccc(-c2nc(C#N)c(NC(C)C)o2)cc1	74*	-11%	-14%	-3%	41*
COc1ccc2[nH]cc(CCn3ccc(O)c(C/C=C/c4ccccc4)c3=O)c2c1	1	0%	u	16µM*	-3
O=C1CS/C(=N/N=C/c2ccccc2)N1Cc1ccco1	45*	3%	-8%	-18%	25*
CCN(CC)C(=O)c1c[nH]c2ccc(S(=O)(=O)Nc3cc(C)cc(C)c3)cc2c1=O	-9	-1%	7%	-36%	-3
Cc1ccc(-c2nc(CNC(=O)NC3CCCCC3)c(C)o2)cc1	x	-6%	x	x	x
O=[N+]([O-])c1cccc2ccc(/C=C/c3ccc(Cl)cc3)nc12	137*	0%	u	-18%	45*
CCCSc1nnc2c(n1)OC(c1sccc1C)Nc1ccccc1-2 (stereo not drawn)	66*	-15%	x	x	41*
